The full list was thinned out, with hits kept by preference.
mHTT CaM bind: mutant huntingtin-calmodulin interaction inhibitors – biochemical, AlphaScreen, primary screen. AlphaScreen His-mHTT/GST-CaM binding, luminescence. 3.6% of 190,000 active. AID 1671202, 2021. inhibition, % at 15 µM;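 note: 0% = both proteins with DMSO and 100% = one protein alone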
Pf apPOL block: Pf-apPOL inhibitors, biochemical, fluorescence | inhibition, % at 10 µM | Plasmodium falciparum apicoplast DNA polymerase (apPOL) | 0.25% of 210,000 active | Recombinant Pf-apPOL, molecular beacon fluorescence, 1.5 h | AID 1794808, 2022
The depositor's hits bear a star; i = inactive; / = no result shown; + = active, no number. Cut-off read from the data, not from the text of the source: active = inhibition above about 50%; inactive = the rest.

SMILES	mHTT CaM bind	Pf apPOL block
CCOC(=O)c1c(-c2ccccc2)oc2ccc(OC(=O)CC)cc12	-8	-6
C=CCSc1nnc2c(n1)[nH]c1c(C)cc(C)cc12	32	-7
COc1ccc(-c2[nH]ncc2Oc2ccc(F)cc2)c(O)c1	44	0
CN(C)c1ccc(Nc2nc(-c3ccccn3)cs2)cc1	100*	-17
CCN1CCC2(CC1)N=C(c1ccc(C)cc1C)CC(c1cc(Cl)ccc1O)N2 (stereo not drawn)	90*	1
CCCc1ccc(Oc2c(C)oc3c(C)c(O)ccc3c2=O)cc1	2	-11
CCOc1ccc(C2Oc3c(cc(Br)cc3OC)C=C2[N+](=O)[O-])cc1OC (stereo not drawn)	38	-9
CC1CCN(C(=O)CSc2cn(Cc3ccc(F)cc3)c3ccccc23)CC1	83*	-2
Cn1nc(C(=O)NCc2ccc(F)cc2)c2c1CCN(C(=O)c1c(F)cccc1F)C2	9	-14
CCC(C)NC(=O)c1nc(N2CCCC2)c2c(C)cc(C)nc2n1 (stereo not drawn)	-11	0
O=C(Nc1ccc(N2CCN(C3CCCC3)C2=O)nc1)c1ccc(F)cc1	-7	2
Cc1nc(C)c(-c2csc(Nc3ccc(N)cc3)n2)s1	87*	-23
COc1ccc(/C=C2/C(=O)N(c3ccc(Cl)c(Cl)c3)N=C2C)cc1[N+](=O)[O-]	12	2
CN(C)c1ccc2c(c1)OC(N)=C(C#N)C2c1cc(Br)cs1 (stereo not drawn)	53*	-5
O=C(Nc1cccc(F)c1)c1cc(S(=O)(=O)NCc2ccccc2Cl)ccc1F	1	-6
COc1ccc(C(=O)N2CCN=C2N2CCN(c3cccc(Cl)c3)CC2)cc1	85*	0
O=[N+]([O-])c1cccc(Nc2nc(-c3ccccn3)cs2)c1	48	-3
CC(C)(C)C(O)CCNC(=O)c1cccc(Cl)c1 (stereo not drawn)	-11	-6
CCOc1ccc(Nc2nc(-c3c(C)nc4cc(C)ccn34)cs2)cc1	67*	-26
O=C(Nc1nn[nH]n1)C1CCCCC1	-1	/
Cc1c(C(=O)Nc2ccccn2)sc2nc(-c3ccccc3)cn12	8	-24
CC(=O)N1N=C(c2c(-c3ccccc3)c3cc(Br)ccc3[nH]c2=O)CC1c1ccco1 (stereo not drawn)	95*	0
CN(C)c1ccc(/C=N/NC(=S)N/N=C/c2ccc(N(C)C)cc2)cc1	+	/
O=C(c1noc2c1CCCC2)N(CCCN1CCOCC1)Cc1ccco1	5	-3
COc1ccccc1NC(=O)c1ccnc(N2CCC(C(=O)Nc3cccc(C)c3)CC2)c1	4	8
SMILES	mHTT CaM bind	Pf apPOL block
CCc1cc(C(=O)Nc2cccc(F)c2)nc2ccnn12	-22	-3
CN(N=Cc1cc(Cl)cc(Cl)c1O)c1c(Cl)cccc1[N+](=O)[O-]	/	-13
O=C(CN1CCC(c2nc(-c3cccc(F)c3)no2)CC1)NCc1ccco1	27	-6
CC(C)(C)c1[nH]nc2c1C(c1ccco1)C(C#N)=C(N)O2 (stereo not drawn)	1	-1
CCOC(=O)C(C)Oc1cc2c(-c3cc4cccc(OC)c4o3)cc(=O)oc2cc1C (stereo not drawn)	-4	0
CC1(C)OC(=O)C(=Cc2ccc(-c3ccc([N+](=O)[O-])cc3)o2)C(=O)O1	2	-4
CCCNC(=O)c1nc(C)n(C2CCN(C)CC2)c1C	1	-1
COc1ccc(N=C2C(=O)Nc3ccc(C)c(Br)c32)cc1	64*	2
O=C(Nc1cccc(F)c1)N1CCn2cccc2C1Cc1ccccc1 (stereo not drawn)	6	-1
CN(C)S(=O)(=O)c1ccc(C(=O)NCc2ccc3[nH]c4c(c3c2)CCCC4)cc1	29	-6
O=C1/C(=C/c2ccsc2)CC/C1=C\c1ccsc1	24	-2
Cc1cccc(NS(=O)(=O)c2cn(C)c3ncccc23)c1	59*	88*
O=C(c1ccco1)N1CCCC2(C1)Nc1ccccc1NC2=NC1CCCC1 (stereo not drawn)	79*	-1
c1cnc(-c2n[nH]c(C3CCCNC3)n2)cn1 (stereo not drawn)	72*	-5
COc1ccc(-c2cc(O)cc3sc(=O)oc23)cc1	74*	2
Cc1cccc(NC(c2ccccc2F)c2ccc3cccnc3c2O)n1 (stereo not drawn)	99*	-13
CSc1nc(N)nc(SC/C=C/c2ccccc2)c1C#N	-8	-1
O=C1NC(=O)C(=Cc2cccn2-c2ccccc2)C(=O)N1	7	0
Fc1ccc(/C=N/N2CCN(C3c4ccccc4-c4ccccc43)CC2)cc1	i	/
CC(C(=O)Nc1ccc(S(=O)(=O)N2CCCCC2)cc1)N(c1ccccc1)S(C)(=O)=O (stereo not drawn)	4	-4
O=C(Nc1nnc(C2CC(=O)N(c3ccccc3)C2)o1)c1ccccn1 (stereo not drawn)	100*	-213
COc1ccc(OCCC(=O)NN)cc1	/	1
Cn1cc(C(=O)N2CCN(c3ccccn3)CC2)c2cccnc21	-10	0
CC1CCC(NC(=O)C2c3ccccc3C(=O)N2Cc2ccccc2Cl)CC1 (stereo not drawn)	8	-3

Compound activity as filed in PubChem.
